This is part of a sample that, as a whole, favours compounds with a hit. Of some 79,000 tested, about 15% had one in any assay. Calls of active or inactive are those of the source. Rule as the data show it: active = growth inhibition above about 70%; inactive = the rest. Where a SMILES comes first, the peptide text is derived from it. The star is where a group is joined. Cbz = O=C(OCc1ccccc1)*
Tests used:
[1] = NCI Yeast Anticancer Drug Screen. Data for the rad50 strain (AID 155);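 also: 0% = growth of vehicle-only cultures of the same strain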; conditions: S. cerevisiae rad50 strain growth inhibition; at 50.0 µM; hits give high values
How it was run: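 DNA repair mutant yeast, compound exposure, growth read-out; inhibition is taken relative to vehicle.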

[2] = NCI Yeast Anticancer Drug Screen. Data for the mec2-1 strain (AID 157); conditions: S. cerevisiae mec2-1 strain, at 50.0 µM, hits give high values
How it was run: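 mec2-1 yeast strain, carrying an alteration in DNA damage repair or cell cycle control, was exposed to compounds; growth inhibition was measured relative to vehicle-treated controls.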

[3] = NCI Yeast Anticancer Drug Screen. Data for the sgs1 mgt1 strain (AID 161);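 also: 0% = growth of cultures given vehicle only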; conditions: S. cerevisiae sgs1 mgt1 strain, at 50.0 µM, hits give high values
How it was run: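 Growth of a repair-deficient yeast mutant was monitored after compound treatment and expressed as inhibition relative to vehicle-treated cultures.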

[4] = NCI Yeast Anticancer Drug Screen. Data for the cln2 rad14 strain (AID 165);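 also: 0% = growth equal to vehicle treated cultures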; conditions: S. cerevisiae cln2 rad14 strain, at 50.0 µM, hits give high values
How it was run: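 Yeast carrying cln2 and rad14 alterations (cell cycle control and DNA damage repair) were exposed to compounds. Growth inhibition was measured against vehicle-treated controls.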

[5] = NCI Yeast Anticancer Drug Screen. Data for the bub3 strain (AID 167); conditions: S. cerevisiae bub3 mutant strain, at 50.0 µM, hits give high values
How it was run: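 In this screen, a yeast mutant lacking normal mitotic checkpoint function is challenged with compound. Relative growth versus vehicle gives the inhibition value.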

[6] = NCI Yeast Anticancer Drug Screen. Data for the mlh1 rad18 strain (AID 175); conditions: S. cerevisiae mlh1 rad18 strain growth inhibition; at 50.0 µM; hits give high values
How it was run: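 Growth inhibition of the yeast strain was measured after compound exposure and expressed relative to vehicle-treated controls. The strain carries defined defects in DNA damage repair.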

Measured: growth inhibition

COc1ccc([N+](=O)[O-])cc1NS(=O)(=O)c1ccc(NC(C)=O)cc1
inactive: [1] 1.6% | [2] 18.7% | [3] -5.55% | [4] -1.25% | [5] 23.8% | [6] -19%

CCC(=O)Nc1nnc(SCCCCCCCCCCSc2nnc(NC(=O)CC)s2)s1
inactive: [1] 20.6% | [2] 4.95% | [3] 17.7% | [4] 19.3% | [5] -2.5% | [6] 21.5%

CC(=O)N1CN2C(=O)CCC2c2ccccc21 (stereo not given)
inactive: [1] -7.85% | [2] 1.4% | [3] -14.2% | [4] 9.25% | [5] -21.5% | [6] -48.2%

O=C(OCc1ccccc1)c1ccc(Cl)cc1
inactive: [1] 22.9% | [2] 5.7% | [3] 20.6% | [4] 15.2% | [5] -1.65% | [6] 4.4%

C=C(CC(=O)NN)C(=O)NN
inactive: [1] -4.75% | [2] 12.3% | [3] -24.2% | [4] -3.1% | [5] -22.5% | [6] 1.25%

O=C1CCC2(CC1)Cc1ccccc1C2O (stereo not given)
inactive: [1] -8.75% | [2] -8.45% | [3] 18% | [4] 29.4% | [5] -9.35% | [6] -5.5%

CCN(CC)CCN1CC(=O)N2Cc3ccccc3CN2C(=O)C1
inactive: [1] -0.7% | [2] -4.45% | [3] 0.6% | [4] 10.4% | [5] 4.45% | [6] 5.9%

O=[N+]([O-])[C@@H]1C[C@@H]2C=C[C@H]1CC2
inactive: [1] 10.1% | [2] 0.2% | [3] 2.6% | [4] -1.3% | [5] 0.3% | [6] 0.15%

COc1cc(C(=O)NNC(=O)C2CCC(=O)N2Cc2ccccc2)cc(OC)c1OC (stereo not given)
inactive: [1] 3.3% | [2] -4.6% | [3] -18% | [4] -4.45% | [5] -1.75% | [6] 28.4%

Cc1cc(=O)c2ccccc2o1
inactive: [1] -5.15% | [2] -7.75% | [3] -1.3% | [4] -0.1% | [5] -18.9% | [6] -13.7%

BrCC(Br)c1ccc(C(Br)CBr)cc1 (stereo not given)
inactive: [1] 7.65% | [2] -21.6% | [3] 25.1% | [4] 14.7% | [5] 1.5% | [6] 12.1%

CN1CCCCC1C(O)CO (stereo not given)
inactive: [1] 11.4% | [2] -5.7% | [3] -8.05% | [4] -47.4% | [5] -3.2% | [6] -27.1%

O=S(=O)(O)c1cc(N=Nc2cc(S(=O)(=O)O)c3cccnc3c2O)ccc1/C=C/c1ccc(N=Nc2cc(S(=O)(=O)O)c3cccnc3c2O)cc1S(=O)(=O)O.[Cu+2].[Na+]
inactive: [1] 18.5% | [2] 18.2% | [3] 34.6% | [4] 25% | [5] -11.2% | [6] 9.25%

CC1CCC2C(C)C3C(CC4C5CC=C6CC(O)CCC6(C)C5CCC43C=O)N2C1 (stereo not given)
inactive: [1] 30.3% | [2] 19.9% | [3] 24.9% | [4] 16.6% | [5] 3.9% | [6] 19.4%

O=C(CN1CCCC1)Nc1ccc2sc3ccccc3c(=O)c2n1
inactive: [1] 17.2% | [2] -29.7% | [3] -5.75% | [4] 21.6% | [5] 11% | [6] 3.55%

Cc1ccc2c(c1)C(OC(=O)Nc1ccccc1)CCC2 (stereo not given)
inactive: [1] 18.1% | [2] 2% | [3] 3.5% | [4] 6.05% | [5] 38% | [6] 5.1%

CN(C)CCC1(C#N)CCCCC1
inactive: [1] 5.3% | [2] 23.3% | [3] 10.4% | [4] -19.3% | [5] 12.4% | [6] 1.65%

C=C(C)CC1CC(=O)OC1=O (stereo not given)
inactive: [1] 26% | [2] -16.4% | [3] 13.6% | [4] -21.9% | [5] -9.8% | [6] 4.35%

COc1ccccc1/C=C1\C(=O)N(C(=O)Cc2ccccc2)N=C1C
inactive: [1] -4.4% | [2] -8.15% | [3] -54.2% | [4] -10.8% | [5] -3.85% | [6] -25.4%

COCCCNC(=O)C1=CCCN(C)C1
inactive: [1] 6% | [2] -3.45% | [3] -3.55% | [4] -2.45% | [5] -1.55% | [6] -3.3%

CC(/C=C/C=C/C=C/C=C/C=C/C(O)=C1/C(=O)C(CCC(=O)O)N(C)C1=O)=C\C(C)C(OC1CC(O)C(O)C(C)O1)C(C)C (stereo not given)
inactive: [1] -11.6% | [2] -28.6% | [3] -1.7% | [4] 3.35% | [5] -10.1% | [6] -2.65%

CC1=C(C(=O)Nc2ccc([N+](=O)[O-])cc2)C(c2cccc([N+](=O)[O-])c2)C(C(=O)Nc2ccc([N+](=O)[O-])cc2)=C(C)N1
inactive: [1] -9.25% | [2] -4.4% | [3] 12.9% | [4] -17.1% | [5] -15.3% | [6] -15.1%

CCOC(=O)CCC(NC(=O)C(CCC(=O)OCC)NC(=O)OCc1ccccc1)C(=O)O (stereo not given) (tested in a mixture with another compound) (Cbz-Glu(OEt)-Glu(OEt)-OH; configuration not given here)
inactive: [1] -43.5% | [2] 1.15% | [3] -11.2% | [4] -34.9% | [5] -52.9% | [6] 38.6%

O=[N+]([O-])c1ccc(/C=C/c2ccc([N+](=O)[O-])cc2S(=O)(=O)O)c(S(=O)(=O)O)c1
inactive: [1] 25.8% | [2] -9.6% | [3] 30.8% | [4] 5.45% | [5] 32.9% | [6] 32%

NNc1nc2ccccc2[nH]1
inactive: [1] 16.6% | [2] -0.1% | [3] -34.9% | [4] -14.4% | [5] 8.9% | [6] 8.85%

CC1(C)CNC[C@@](C)(O)C(=O)NC(C)(C)CNC[C@@](C)(O)C(=O)N1
inactive: [1] 9.75% | [2] 5.75% | [3] -32.6% | [4] 4.7% | [5] -46.3% | [6] -9.2%

COC(=O)C1=NNC(c2ccc(C)cc2)C1 (stereo not given)
inactive: [1] 1.75% | [2] -2.25% | [3] -0.95% | [4] -0.3% | [5] -16% | [6] 2.85%

COC1=CC(=O)C(CCC(C)=O)=CC1=O
inactive: [1] -41.3% | [2] -29.6% | [3] -9.55% | [4] -16.4% | [5] 15.2% | [6] -4.3%

CC(C)(C)N=c1n(C(C)(C)C)oc(=O)n1C(C)(C)C
inactive: [1] -11.8% | [2] -34% | [3] -25.1% | [4] -2.95% | [5] -27.9% | [6] -11.9%

Nc1[nH]c(=O)ncc1-c1cccc(Cl)c1
inactive: [1] -6.45% | [2] -4.15% | [3] 11.6% | [4] -7.8% | [5] 5.2% | [6] 33.1%

CCCCCCCCCC(=O)N/N=C/c1ccncc1
inactive: [2] 23.1% | [4] 9.35% | [5] 26.2%
active: [1] 97.2% | [3] 98.8% | [6] 98.3%

[NH-]c1ncnc2c1N=C[N+]2=CC=CCO
inactive: [1] -1.6% | [2] -17% | [3] -19.7% | [4] -7.6% | [5] -28.4% | [6] -10.7%

O=C(O)c1cccc(-c2nn[nH]n2)c1
inactive: [1] 2.75% | [2] 0.5% | [3] -4.55% | [4] -55% | [5] 0.25% | [6] -2.7%

O=S(=O)(c1ccccc1)c1ccc(O)cc1
inactive: [1] -20.8% | [2] -23.8% | [3] -16.9% | [4] -29.8% | [5] -8.35% | [6] -15.7%

O=c1oc2ccccc2c(O)c1C=NC(=S)c1ccncc1
inactive: [1] -30.6% | [2] -38.4% | [3] -27.9% | [4] 24.9% | [5] -11.3% | [6] -25.5%

CC(=O)O/N=C1\C=Cc2c(no[n+]2[O-])C1=O
inactive: [1] -8.9% | [2] -20.3% | [3] -0.7% | [4] 12.1% | [5] -12.5% | [6] -5.35%

CS(=O)(=O)C(CCC(=O)c1ccc2ccccc2c1)C(=O)c1ccccc1 (stereo not given)
inactive: [1] 3.1% | [2] -12.7% | [3] 5.3% | [4] 20.4% | [5] -2.4% | [6] -7.15%

N#C/C(=C(\O)C(=O)O)c1ccc(-c2cccc3ccccc23)cc1
inactive: [1] 29.6% | [2] 0.6% | [3] -17.9% | [4] 1.9% | [5] 16.7% | [6] 26.9%

c1coc(C2OCCO2)c1
inactive: [1] -24.1% | [2] -31.6% | [3] -26.6% | [4] 6.75% | [5] -21.8% | [6] -3.1%

COc1cc(/C=N/NC(=O)Cc2cccc3ccccc23)ccc1O
inactive: [1] 21.1% | [2] 9.5% | [3] 3.05% | [4] -5.3% | [5] 39.4% | [6] 8.8%

From PubChem BioAssay (NCI)
